# CHX counter – Cycloheximide Counterscreen for Small Molecule Inhibitors of Shiga Toxin. 300,000 tested, 12% active. cell reporter, cycloheximide protein synthesis inhibition counterscreen. AID 2314, 2010. max response, %; in the data active = max response mostly above about 13%, no sharp cut-off; inactive = mostly below about 14%; also: read at 38.3 µM for the half of the compounds with a filed dose
# Shiga toxin inh – A qHTS for Small Molecule Inhibitors of Shiga Toxin; 290,000 tested, 9.2% active; AID 2315, 2010; Vero cells, Shiga toxin protein synthesis inhibition reporter; inhibition, % at 38.7 µM; in the data active = inhibition mostly above about 28%, no sharp cut-off; inactive = mostly below about 43%
# Lassa entry inh – qHTS for Inhibitors of binding or entry into cells for Lassa Virus. AID 540256, 2011. Lassa virus pseudotype entry inhibition, cell reporter. Potency, µM (highest dose often 37.9 µM), most hits filed as inhibitors. 300,000 tested, 1.2% active; calls by dose curve; tested in HEK293 cells; also: nearly all actives have a fitted effect of over 50% in size
# AMA1-RON2 inh – qHTS for Inhibitors of AMA1-RON; Towards Development of Antimalarial Drug Lead: Primary Screen; AlphaScreen AMA1-biotinylated RON2 peptide binding; Potency, µM (series often up to 58.2 µM), usual class: inhibitors; 360,000 tested, 0.2% active; active = well fitted inhibition curve with a large enough effect; inconclusive = small, poorly fitted or top-dose-only effect; inactive = no such curve, though single readings can be large or run the other way; also: nearly all actives have a fitted effect of over 45% in size
#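 AMA1 (3D7) with his tag at 25 nM final met compounds first, then biotinylated RON2 peptide at 25 nM; detection used donor plus acceptor beads, 10 µg/mL apiece, read by AlphaScreen after 30 min at room temperature.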
# Marburg entry inh – qHTS for inhibitors of binding or entry into cells for Marburg Virus. Marburg virus pseudotyped entry inhibition, cell reporter. Potency, µM (titrated, usually from 37.8 µM), actives largely listed as inhibitors. 300,000 tested, 1.8% active. AID 540276, 2011; calls by dose curve; tested in HEK293 cells
# Numbers stand for hits; – = inactive; ? = inconclusive; · = no result shown. The entries come from a sample that favours hits as a whole.
SMILES,CHX counter,Shiga toxin inh,Lassa entry inh,AMA1-RON2 inh,Marburg entry inh
Cc1occc1-c1nnc(SCC(=O)c2ccccc2)n1CC1CCCO1 (stereo not given),20.1,–,–,–,–
Cc1ccc(-c2nnc(SCCOc3ccccc3)o2)cc1,·,·,–,·,–
CS(=O)(=O)Nc1ccc(C2=NN(C(=O)c3ccco3)C(c3cccc(F)c3)C2)cc1 (stereo not given),–,–,?,–,11.2µM
O=C(COC(=O)c1cccc(F)c1)Nc1cccc(S(=O)(=O)N2CCCCC2)c1,·,·,·,–,·
CC(=O)N(C(C)=O)c1ncnc2c1c(-c1ccc(Cl)cc1)nn2C(C)(C)C,–,–,15.8µM,–,?
CCS(=O)(=O)c1ccc2oc(=O)c(/C=C(\O)c3ccc(Cl)cc3)nc2c1,–,–,–,–,–
COc1cc(NC(=O)COC(=O)Cc2ccc(-c3ccccc3)cc2)cc(OC)c1,–,–,?,–,?
Nn1cnnc1N/N=C/c1ccc(Cl)cc1Cl,12,–,?,–,?
O=C1CC[C@@H](O)CCN1CC[C@H](Sc1ccccc1)c1ccccc1,–,–,·,–,·
Cc1ccc(N2C(=O)c3ccccc3C2Nc2cccnc2)nc1 (stereo not given),36,–,–,–,–
CN(C)C(Cc1ccc(Cl)cc1)C(=O)c1ccccc1 (stereo not given),24,50,–,–,?
Cc1ccc(C(=O)N2CCCCC2CCN2CCCCC2)cc1 (stereo not given),·,·,–,·,–
CCOC(=O)N/N=C(\C)c1ccc(Oc2ncccn2)cc1,–,–,·,–,·
O=C(/C=C/c1ccc2c(c1)OCO2)c1ccc(O)cc1O,·,·,?,–,?
Cc1cccc(N(C)C(=O)CCNS(=O)(=O)c2ccc3c(c2)CCN3C(=O)C2CC2)c1,·,·,–,·,·
O=c1c2c(nc3cc(-c4ccc(Br)cc4)[nH]n13)CCCC2,–,–,?,–,?
C/C(=N\Nc1ccc(Cl)c(C(=O)O)c1)c1ccc[nH]1,51,157,–,–,–
Cc1cc(C(=O)CSc2nc3ccccc3c(=O)[nH]2)c(C)n1C,34,133,–,–,?
CCOCCc1nnc(NC(=O)c2cccc(F)c2)s1,20,41,–,–,?
CCOc1ccc2nc(N3CCC(C(=O)NC4CCCCC4)CC3)sc2c1,–,–,·,–,·
CC(=O)N1N=C2c3ccccc3CCC2C1c1cccs1 (stereo not given),–,–,·,–,·
O=C(CCc1ccccc1)NNC(=O)COc1ccccc1Cl,–,–,–,–,–
COc1ccc(C=O)cc1CSc1ncccc1C(=O)O,–,–,–,–,?
CCN(CC)CCCNc1oc(/C=C/c2ccc(OC)c(OC)c2)nc1C#N,·,·,–,·,–
C[C@H](NC(=O)c1ccco1)C(=O)NCc1cccs1,·,·,·,–,·
SMILES,CHX counter,Shiga toxin inh,Lassa entry inh,AMA1-RON2 inh,Marburg entry inh
Cc1ccc(/C=N/NC(=O)c2cc3c(ccc4ccccc43)o2)o1,–,–,–,–,–
CCOc1ccc(-n2c(SCC(=O)NC)nnc2-c2ccco2)cc1,–,–,–,–,–
CC(=O)Oc1cc(C(=O)OCC(=O)N2CCc3ccccc3C2)cc(OC(C)=O)c1OC(C)=O,·,·,?,0.32µM,?
CN(C)c1ccc(/C=N\NC(=O)CC#N)cc1,–,34.8,–,–,–
Cc1ccc(/C=N\NC(=O)c2csnn2)cc1,30.0,98.2,–,–,?
CC1=C(C)CC(C(=O)NCc2ccccc2F)C(C(=O)O)C1 (stereo not given),–,–,·,·,·
O=C(Nc1ccccc1Cl)C1Cc2ccccc2O/C1=N\O (stereo not given),44,87,·,–,·
CC1CCN(C(=O)COC(=O)c2cc3ccccc3cc2O)CC1,42,–,–,–,–
COC(=O)C1=C(c2cccc(OCc3ccccc3)c2)C[C@@H]2CC[C@H]1N2C(=O)NCc1ccc(N(C)C)cc1,·,·,·,11.2µM,·
CCOC(=O)/C(=N\Nc1ccccc1Cl)N1CCN(Cc2ccccc2)CC1,20.5,–,–,–,–
O=C(O)CCCC(=O)Nc1ccc(N2CCCC2)cc1,–,–,–,–,–
Cc1ccc(C(=O)N/C(=C\c2cccs2)C(=O)NCCCn2ccnc2)cc1,–,–,–,–,–
Cn1c(-c2ccc(N)cc2)nc2ccccc21,56,75,–,–,–
O=C(Nc1cc(Cl)cc(Cl)c1)c1cc(S(=O)(=O)N2CCc3ccccc3C2)ccc1F,·,·,–,·,·
CCOc1ccccc1NC(=O)N1CCc2c(sc(C)c2CC)C1c1ccccc1 (stereo not given),·,·,–,·,·
CCOc1ccccc1C1C2CCCCC2(O)CCN1C(=O)c1cccs1 (stereo not given),44,55,–,–,?
Nc1nc(-c2ccc(C(=O)O)cc2)cs1,–,–,–,–,–
CCC(C)(C)NC(=O)COc1ccc(OCc2ccccc2)cc1,–,–,–,–,–
CC(=O)NC(Cc1cc(C)ccc1C)C(=O)N1CCN(C(=O)Nc2ccc(C(C)=O)cc2)CC1 (stereo not given),17,–,–,–,–
CCc1nc2c(OCC(=O)C(C)(C)C)cccn2c1N(C=O)CC(=O)N(C)C,·,·,·,–,·
CSc1cccc(NC(=O)Nc2ccc(Cl)cc2)c1,–,–,–,–,–
Cc1cc(=O)n2c(n1)NC(Nc1cccc(C)c1C)=NC2c1ccccc1 (stereo not given),–,–,·,–,·
CCCC[C@H]1CCCO[C@@](C(=O)NCc2cc(C)n(C)n2)(C(F)(F)F)C1,–,–,·,·,·
Cc1ccc(-c2nc(N3CCOCC3)s[n+]2-c2ccccc2)cc1,61.6,85.1,?,–,?
Cc1nc2ccc(NC(=O)N3CCSCC3)cc2s1,18,–,–,–,–
SMILES,CHX counter,Shiga toxin inh,Lassa entry inh,AMA1-RON2 inh,Marburg entry inh
CCNC(=O)COc1ccc(OCc2ccccc2)cc1,32.3,101.8,–,–,?
COc1ccccc1OCC(=O)N(Cc1nc(-c2ccc(Cl)cc2)no1)C(C)C,–,–,·,–,·
Cc1ccc(-n2cc(C(=O)c3ccc4ccccc4c3O)cn2)cc1,–,–,–,–,–
CNc1oc(/C=C/c2cccc(OC)c2)nc1C#N,35,99,·,–,·
CCN(CC(=O)Nc1ccc2c(c1)OCCO2)C(=O)c1cccc(OCC(C)C)c1,16.1,–,–,–,–
Nc1ncnc2c1ncn2CCN1CCCCC1,–,–,–,–,–
COc1ccc(C(CNC(=O)CNC(=O)c2cccc(F)c2)N2CCOCC2)cc1 (stereo not given),·,·,·,–,·
CCc1ccc(NC(=O)Cn2cccc2)cc1,25,–,–,–,–
Clc1nc(CN2CCCCC2)nc2sc3c(c12)CCCC3,–,–,·,–,·
COc1ccc(C(=O)N(CC(=O)Nc2sc(C)c(C)c2C(N)=O)C2CCCC2)cc1,23,–,–,–,?
Cc1ccc(C(=O)COC(=O)CCC(=O)Nc2ccc(Oc3ccccc3)cc2)cc1C,·,·,–,·,–

# Source: PubChem
